Assay outcomes deposited in PubChem BioAssay by National Center for Advancing Translational Sciences (NCATS).
Glioma ERSR ind – qHTS for Inducers of the Endoplasmic Reticulum Stress Response (ERSR) in Human Glioma: qHTS | 0.02% of 420,000 active | AID 602332, 2012 | U87-MG GRP78 promoter luciferase reporter, 16 h | Potency, µM, actives largely listed as activators; note: series mostly up to about 76 µM; nearly all actives have a fitted effect of over 35% in size
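ERSR induction read as luciferase luminescence (Bright-Glo, 10 min at room temperature) in stably transfected human U87-MG glioma cells exposed to compounds for 16 h, using GRP78 as sensor.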
Abeta rescue – qHTS for compounds that reverse cellular toxicity of Amyloid beta (A-beta) peptide in yeast: Primary Screen; yeast expressing A-beta42, growth rescue, OD600, 48 h; response scale: 0% DMSO, 100% iron-clioquinol control; Potency, µM (series often up to 46.1 µM), actives largely listed as activators; 0.063% of 410,000 active; AID 1347071, 2019; note: nearly all actives have a fitted effect of over 55% in size
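Yeast A-beta toxicity model in growth medium with pinned compounds, 48 h at 30 C; growth read as absorbance at 600 nm. Normalized to FeCl3/clioquinol equimolar mix (positive) and DMSO (negative).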
TDP43 rescue – qHTS of TDP-43 Inhibitors; Potency, µM (doses to about 46.1 µM), usual class: activators; TDP-43 expressing yeast growth rescue, BacTiter-Glo, 24 h; 1.8% of 410,000 active; note: nearly all actives have a fitted effect of over 50% in size
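Readout is BacTiter-Glo luminescence of cell growth, so inhibitors register as activators. TDP-43-expressing yeast at OD600=0.02 in galactose medium, after raffinose pregrowth to mid-log, were incubated with compound for 24 hr at 30 deg C.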
FUS suppressor – qHTS for Suppressors of FUS Proteinopathy: Primary screen using FUS-linked yeast assay; AID 1347120, 2019; Potency, µM (series often up to 76.6 µM), usual class: activators; S. cerevisiae FUS-expressing, growth rescue, OD600, 24 h; 0.24% of 390,000 active; note: nearly all actives have a fitted effect of over 55% in size
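Cultures pregrown in 2.5% raffinose medium are shifted to minimal medium containing 2% galactose to express toxic FUS. Compounds are tested at several concentrations. After 24hr at 30C, growth is quantified at 600 nm absorbance.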
MBNL1-CUG inh – qHTS Assay for Inhibitors of MBNL1-poly(CUG) RNA binding; Muscleblind-like protein 1 (Homo sapiens), Q9NR56; TR-FRET MBNL1-His/biotin-(CUG)12 binding, 665/545 ratio; Potency, µM (top dose mostly 57.5 µM), hits mostly inhibitors; 0.036% of 280,000 active; active = well fitted inhibition curve with a large enough effect in the signal ratio, with a control signal flat, not every such curve was filed as active; inconclusive = small, poorly fitted or top-dose-only effect, or effect the other way, or a change in a side signal; inactive = no such curve, though single readings can be large or run the other way; the % refers to the signal ratio
Target sequence (Q9NR56 whole entry, looked up): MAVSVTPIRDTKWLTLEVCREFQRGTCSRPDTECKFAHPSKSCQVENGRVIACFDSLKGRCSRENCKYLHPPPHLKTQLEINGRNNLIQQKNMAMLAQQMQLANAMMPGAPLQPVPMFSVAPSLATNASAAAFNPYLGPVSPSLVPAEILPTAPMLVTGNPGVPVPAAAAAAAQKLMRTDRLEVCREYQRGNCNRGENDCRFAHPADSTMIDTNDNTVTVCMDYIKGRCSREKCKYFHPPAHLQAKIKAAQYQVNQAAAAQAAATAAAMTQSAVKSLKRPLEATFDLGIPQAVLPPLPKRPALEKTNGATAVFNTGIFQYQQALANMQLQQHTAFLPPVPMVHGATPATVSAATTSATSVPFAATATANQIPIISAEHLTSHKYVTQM
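TR-FRET readout: Ex 340 nm, 665/545 nm emission ratio, normalized to buffer-only (basal) and MBNL1-(CUG)12 controls. Complex of MBNL1-His with Biotin-(CUG)12, compounds 92 nM–58 uM, incubated 60 min at room temperature.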
aSyn rescue – qHTS of alpha-syn Inhibitors | Yeast expressing alpha-synuclein, growth rescue, BacTiter-Glo, 24 h | AID 652106, 2013 | 0.14% of 370,000 active | Potency, µM (doses to about 46.1 µM), most hits filed as activators; note: nearly all actives have a fitted effect of over 65% in size
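Galactose-induced alpha-syn yeast (OD600=0.02, raffinose-pregrown) + pinned cpd, 24 hr, 30 deg C; growth by BacTiter-Glo luminescence. Growth restoration scores as activation.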
Numbers stand for hits; - = inactive; ? = inconclusive; . = not tested or not shown; ! = not confirmed by another sample. Shown are actives, neighbours in structure and some others; about 2% of the full set was active somewhere. Unless noted, calls come from the whole dose curve; as a rule, active = well fitted curve in the direction sought with a large enough effect; inconclusive = small, poorly fitted or top-dose-only effect, or another doubt; inactive = no such curve, though single readings can be large; an effect the other way counts as inactive or inconclusive.

SMILES	Glioma ERSR ind	Abeta rescue	TDP43 rescue	FUS suppressor	MBNL1-CUG inh	aSyn rescue
C[C@@H]1CN(Cc2ccc3c(c2)CN(Cc2cccc4cccnc24)CCO3)C[C@H](C)O1	-	.	.	.	.	.
Cc1nc2nc(SCC(=O)NCCc3ccccc3)nn2c(C)c1Cc1c(F)cccc1Cl	-	-	22.4µM	?	.	.
CC(C)(C)c1ccc(C(=O)NCCc2csc3nc(-c4ccccc4F)nn23)cc1	-	-	35µM	?	.	.
COCCNC(=O)c1cc(-c2ccccc2)nn1CC1CC(c2cccc([N+](=O)[O-])c2)=NO1 (configuration not stated)	-	-	-	-	.	-
O=C(NCCc1csc2nc(-c3cccc(F)c3)nn12)c1ccc(Br)o1	-	-	35.5µM	-	.	.
O=C(Oc1ccc(O)cc1)C12CC3CC(CC(C3)C1)C2	-	-	14µM	-	-	-
O=C([C@@H]1C[C@@H](Sc2nc3ccccc3[nH]2)CN1Cc1c(F)cccc1F)N1CCOCC1	-	.	.	.	.	.
COc1ccc(NC(=O)CN(C)S(=O)(=O)c2ccc(Cl)cc2)c([N+](=O)[O-])c1	-	-	-	-	-	-
COCCCNc1nc2ccccc2nc1NS(=O)(=O)c1cc(Cl)ccc1Cl	-	-	22µM	-	-	-
CC(C)CNc1cccc2c1S(=O)(=O)N(Cc1cn(Cc3cccc(F)c3)nn1)Cc1ccccc1O2	.	.	.	-	.	.
O=C(c1oc(=O)c2ccccc2c1-c1ccccc1)N1CCOCC1	-	-	-	-	-	-
CCN(CC)C(=O)Cn1ncc2c1-c1ccccc1OC2	-	-	-	-	-	-
CC1CCCC(NC(=O)COC(=O)c2cccs2)C1C (configuration not stated)	-	?	11.2µM	-	.	-
COC1=C[C@H](C(=O)NCCNC(C)=O)[C@@]2(C)Cc3ccccc3[C@H]2CC1=O	.	.	.	-	.	.
CO/N=C(/C(=O)N[C@@H]1C(=O)N2C(C(=O)[O-])=C(C[n+]3ccn4ncccc43)CS[C@H]12)c1nsc(N)n1	-	.	.	.	.	.
CCOC(=O)c1cc(-c2ccc(C)cc2)n(CCC(=O)NC(C)CC)c1C (configuration not stated)	-	-	14.1µM	-	-	-
COc1ccc(-c2cn3c(C)c(C(=O)N4CCCc5ccccc54)sc3n2)cc1	-	-	25µM	?	.	20µM
O=C(Cn1ncc2c1-c1ccccc1OC2)Nc1nc2ccccc2s1	-	-	14.1µM	-	-	-
O=C(Nc1nnc(C2CC2)o1)c1ccc(S(=O)(=O)N2CCCc3ccccc32)cc1	-	?	18µM	-	-	?
COc1ccc(CN(C(=O)/C=C/C(=O)c2ccc(OC)cc2O)C(C(=O)NC2CCCCC2)c2ccncc2)cc1 (configuration not stated)	-	-	-	.	.	35.5µM
CCOC(=O)N1C(=O)C[C@](Sc2ccc(OC)cc2)(C(=O)N2CCN(C(C)=O)CC2)[C@H]1c1ccc(OC)cc1	.	.	.	-	.	.
CN(Cc1cnc2nc(N)nc(N)c2n1)c1ccc(C(=O)NC(CCC(=O)O)C(=O)O)cc1 (configuration not stated)	-	-	16µM	.	.	-
CCC1CN(Cc2ccc(COC)o2)Cc2cc(OC)ccc2O1 (configuration not stated)	-	.	.	.	.	.
O=C(/C=C/c1ccc(F)cc1)N1CCCc2ccccc21	-	-	17.8µM	-	-	-
CCCn1c(N2CCC(Cc3ccccc3)CC2)nc2c1c(=O)[nH]c(=O)n2C	-	-	22µM	-	-	-
SMILES	Glioma ERSR ind	Abeta rescue	TDP43 rescue	FUS suppressor	MBNL1-CUG inh	aSyn rescue
C[C@@H]1COc2cc(Br)ccc2S(=O)(=O)N1Cc1cn(Cc2ccc(Cl)cc2)nn1	.	.	.	-	.	.
COc1ccc(S(=O)(=O)Nc2ccc3c(c2)C(=O)N([C@H](C)CO)C[C@H](C)[C@@H](CN(C)C(=O)Nc2ccc(F)cc2)OCCCC[C@H](C)O3)cc1	-	-	-	25.1µM	.	-
O=[N+]([O-])c1ccc(/C=N/Nc2nc(N3CCCCCC3)nc(N3CCCCCC3)n2)o1	-	-	22.4µM	?	?	-
O=C1N(CCCl)c2ccc(Br)cc2C12OCCO2	-	-	10µM	-	-	-
COc1ccc(NC(=O)CCn2nc(-c3ccccc3OC)c3c(C)cc(C)nc32)cc1	-	-	14.1µM	-	.	.
COc1cc2c(NC3CCN(C)CC3)nc(N3CCCN(C)CC3)nc2cc1OCCCC(C)C	-	.	.	.	.	-
COc1cc(OC)c2c(c1)S(=O)(=O)C(c1ccccc1)=C2N	-	16µM	-	-	?	-
CCC1CN(CCNC(=O)c2cscn2)Cc2cc(OC)ccc2O1 (configuration not stated)	-	.	.	.	.	.
O=C(O)c1cc([N+](=O)[O-])ccc1NCCCc1ccccc1	28.2µM!	-	-	-	?	-
COCC(=O)N1CC[C@H]2[C@@H]1c1cc(-c3cccc(OC)c3)ccc1N(C)[C@H]2CO	.	.	.	-	.	.
Cc1nc2ccccc2c(C)c1C(=O)c1ccccc1	-	-	14.1µM	-	-	-
Cc1ccc(N2CCN(C(=O)c3c(C)oc4nc(C)nc(N5CCCC5)c34)CC2)c(C)c1	-	-	25µM	-	.	.
Cc1cccc(NS(=O)(=O)c2c(C)nc3scc(C)n3c2=O)c1	-	-	16µM	-	-	?
O=C(CSCc1ccc(Cl)cc1)Nc1ccc2c(c1)OCCO2	-	-	11µM	-	-	-
CCNC(=O)c1sc2ncnc(NCCCN3CCOCC3)c2c1C	-	.	.	.	.	.
C(=C/c1nccc2c1[nH]c1ccccc12)/c1ccc2c(c1)OCO2	-	-	10µM	-	-	-
CCc1cc(C(=O)N2CCN(S(=O)(=O)c3ccccc3F)CC2)sc1C	-	-	22µM	-	.	-
Cc1ccccc1-c1ccc(CN2CCc3nnc(C(NS(C)(=O)=O)C(C)C)n3CC2)cc1 (configuration not stated)	-	.	.	.	.	.
Cc1ccc(-n2ccnc(NCc3cccs3)c2=O)cc1C	-	-	16µM	-	.	.
O=[N+]([O-])c1ccc(N2CCN(C(=S)NC3CCCCC3)CC2)cc1	-	?	12.6µM	-	?	-
COC(=O)C1=C(C)N(c2ccc(Cl)c(Cl)c2)C(=O)C1	-	-	13µM	-	-	-
Cc1cc(C(=O)NNC(=S)NC(=O)/C=C/c2ccccc2Cl)n[nH]1	-	-	-	13µM	?	-
CCC(C)Nc1nc(C)nc2c1nnn2Cc1ccccc1 (configuration not stated)	.	.	.	-	.	.
